Bioassay records (PubChem BioAssay)
The list is not random: actives were taken first. Their share in the collection is about 11%.
NS1 inh: qHTS Assay for Inhibitors of Influenza NS1 Protein Function. Potency, µM (doses to about 46.1 µM), for inactives: at the highest dose activity, positive = more growth. hit rate 0.4% among 270,000. AID 2326, 2010; calls by dose curve; further: actives are rising curves; nearly all actives have a fitted effect of over 50% in size
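S. cerevisiae expressing influenza A NS1, grown in glucose, washed, then diluted 1:100 into pH 6.0 -URA galactose medium with 23 nl compound. Growth recovery read as OD600; NS1-free strain serves as control.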
Pf growth 96h: Primary qHTS for delayed death inhibitors of the malarial parasite plastid, 96 hour incubation; P. falciparum luciferase reporter growth, 96 h; Potency, µM (doses to about 28.7 µM), without a hit: at the highest dose activity change, negative = inhibition, hits mostly inhibitors; hit rate 6.9% among 320,000; AID 504834, 2011; further: on the % scale 0 is the no-effect control and ±100 the full control effect
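Compounds incubated with erythrocytes infected by luciferase-expressing P. falciparum (2% hematocrit, 0.05% parasitemia final) for 96 hours, 37 C in 5% CO2. Growth inhibition scored as decreased luciferase luminescence.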
Pf growth 48h: Primary qHTS for delayed death inhibitors of the malarial parasite plastid, 48 hour incubation; Potency, µM (highest dose often 28.7 µM), without a hit: top-dose activity change, negative = inhibition, actives largely listed as inhibitors; P. falciparum luciferase growth in erythrocytes, 48 h; hit rate 5.9% among 310,000; AID 504832, 2011; further: on the % scale 0 is the no-effect control and ±100 the full control effect
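Parasite viability was followed by luminescence of a genomically integrated firefly luciferase. Cultures held 0.1% parasitemia at 2% hematocrit (final), incubated under 5% CO2 at 37 C.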
Vaccinia mCherry: qHTS for Stage-Specific Inhibitors of Vaccinia Orthopoxvirus: mCherry Reporter Primary qHTS | hit rate 0.63% among 310,000 | AID 720579, 2013 | Potency, µM (doses to about 36.5 µM), for inactives: at the highest dose activity change, negative = inhibition, usual class: inhibitors | Vaccinia virus mCherry reporter infection, fluorescence; calls by dose curve; tested in A549 cells; further: on the % scale 0 is the no-effect control and ±100 the full control effect; nearly all actives have a fitted effect of over 35% in size
VACV Venus inh: qHTS for Stage-Specific Inhibitors of Vaccinia Orthopoxvirus: Venus Reporter Primary qHTS; AID 720580, 2013; Vaccinia virus Venus reporter expression, fluorescence; hit rate 0.46% among 330,000; Potency, µM (top dose mostly 36.5 µM), inactives show at the highest dose activity change, negative = inhibition, actives largely listed as inhibitors; calls by dose curve; tested in A549 cells; further: on the % scale 0 is the no-effect control and ±100 the full control effect; nearly all actives have a fitted effect of over 30% in size
HCV inhibitor: qHTS Assay for Inhibitors of Hepatitis C Virus (HCV). hit rate 3.4% among 340,000. Potency, µM (doses to about 41.8 µM), without a hit: top-dose activity change, negative = inhibition, hits mostly inhibitors. Huh7.5.1 HCVcc-Cre infection, luciferase reporter, 44 h; further: on the % scale 0 is the no-effect control and ±100 the full control effect
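Luciferase read-out (15 sec integration) after a 15 min room-temperature substrate step quantifies HCVcc-Cre infection. Cells, 1,000 per well, had compound added 4 h post-plating, then virus at ~0.5 moi, and were cultured 44 h.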
Starred values were filed as active, the others as inactive. Unless noted, the call rests on the fitted dose curve; in most records, active means well fitted inhibition curve with a large enough effect; inconclusive means small, poorly fitted or top-dose-only effect, or another doubt; inactive means no such curve, though single readings can be large or run the other way. Potency means the concentration at half of the fitted maximal effect.

Screening O=C(CSc1ncc(C(F)(F)F)cc1Cl)N1CCNC1=O returned HCV inhibitor -7%.
CCOc1ccc(NCc2nnc(SCc3ccccc3Cl)n2-c2ccccc2)cc1 was read as NS1 inh -18%, Pf growth 96h 346%, Pf growth 48h inconclusive and HCV inhibitor inconclusive.
For Nc1ccc(C=C2C=Cc3ccccc32)cc1 the results were Vaccinia mCherry -17%, VACV Venus inh -29% and HCV inhibitor inconclusive.
Cc1c(/C=N/NC(=O)c2ccccc2O)c2ccccn2c1C(=O)c1ccc(F)cc1 was read as NS1 inh inconclusive, Pf growth 96h inconclusive, Pf growth 48h 8.3µM*, Vaccinia mCherry inconclusive, VACV Venus inh inconclusive and HCV inhibitor inconclusive.
Screening COc1ccc(OC)c(-c2cc(C(=O)Nc3c(C)nn(Cc4ccc(Cl)cc4)c3C)no2)c1 returned NS1 inh -77%, Pf growth 96h -20%, Pf growth 48h inconclusive and HCV inhibitor 14µM*.
Cc1ccc(OCC(=O)c2cc(C)c(C)cc2C)c([N+](=O)[O-])n1 was read as NS1 inh -8%, Pf growth 96h -6%, VACV Venus inh -8% and HCV inhibitor -15%.
CCN(CC)CCCn1c(C)cc2c(c1=O)C(c1ccccc1)C(C#N)=C(N)O2 (stereo unspecified) was read as NS1 inh -3%, Pf growth 96h inconclusive, Pf growth 48h inconclusive, Vaccinia mCherry -13%, VACV Venus inh 4% and HCV inhibitor inconclusive.
For Cc1noc(C)c1C(=O)N1CCCC(Nc2ccc(C(C)C)cc2)C1 (stereo unspecified) the results were NS1 inh 8%, Pf growth 96h 44%, Pf growth 48h 0% and HCV inhibitor -3%.
`COc1nc(C)c2cc(C)oc2n1` gave NS1 inh 9%, Pf growth 96h -15%, Pf growth 48h 3%, Vaccinia mCherry inactive, VACV Venus inh 8% and HCV inhibitor -5%.
Screening CC(C)(C)NC(=O)C1CCN(C(=O)c2ccc(-c3ccccc3)cc2)CC1 returned NS1 inh -49%, Pf growth 48h 9.3µM*, VACV Venus inh -28% and HCV inhibitor inconclusive.
O=CN1CCN(C(=O)C(=O)c2cn(CC(=O)N3CCCCC3)c3ccccc23)CC1 was read as NS1 inh 1%, Pf growth 96h 9%, Pf growth 48h -14% and HCV inhibitor 5%.
Screening Cc1ccc(C)c(Cn2c(C(C)NC(=O)c3ccccc3)nc3ccccc32)c1 (stereo unspecified) returned Vaccinia mCherry -7% and VACV Venus inh -14%.
Screening COCCn1c(=N)c(C(=O)NCCc2ccc(OC)cc2)cc2c(=O)n3cccc(C)c3nc21 returned NS1 inh 4%, Pf growth 96h 2.9µM*, Pf growth 48h 2.1µM*, VACV Venus inh 2% and HCV inhibitor 13%.
CCOc1ccc(Br)cc1CNCCN1CCOCC1 was read as NS1 inh 2%, Pf growth 96h 12µM*, Pf growth 48h -25%, Vaccinia mCherry -15%, VACV Venus inh -16% and HCV inhibitor 21%.
`Cc1c(C)n(C)c2ccc(C(=O)NCCCN3CCCCC3C)cc12` (stereo unspecified) gave NS1 inh 22%, Pf growth 96h 6.6µM*, Pf growth 48h -22%, Vaccinia mCherry -5%, VACV Venus inh -6% and HCV inhibitor -8%.
Cc1oc(-c2ccc(Cl)cc2)nc1CN1CCCC(C(=O)N2CCN(C(=O)c3ccco3)CC2)C1 (stereo unspecified) was read as NS1 inh 5%, Pf growth 96h inconclusive, Vaccinia mCherry inconclusive, VACV Venus inh inconclusive and HCV inhibitor 2µM*.
For CC(=O)NC(Cc1ccccc1C)C(=O)NC1CCN(c2nnnn2-c2ccccc2)CC1 (stereo unspecified) the results were NS1 inh -4%, Pf growth 96h inconclusive, Pf growth 48h inconclusive, Vaccinia mCherry -11%, VACV Venus inh -6% and HCV inhibitor -9%.
For COc1cc(/C=N/NC(=O)Cn2cnc3c2c(=O)n(C)c(=O)n3C)ccc1O the results were NS1 inh 4%, Pf growth 96h 5%, Pf growth 48h 0%, Vaccinia mCherry -17%, VACV Venus inh -1% and HCV inhibitor 14%.
Screening CCC(=O)Nc1cccc(-n2nnnc2SCC(=O)c2ccc(C)c(C)c2)c1 returned NS1 inh -4%, Pf growth 96h 10%, Pf growth 48h 9%, Vaccinia mCherry inactive, VACV Venus inh -10% and HCV inhibitor 11µM*.
`CCOC(=O)c1cnc2ccc(OC)cc2c1NCCc1ccccc1` gave Vaccinia mCherry -30% and VACV Venus inh -27%.
Screening CCOC(CNC(=O)c1cccn2c(=O)c3cc(Cl)ccc3nc12)OCC returned NS1 inh 19%, Pf growth 96h inconclusive, Vaccinia mCherry -14%, VACV Venus inh -3% and HCV inhibitor inconclusive.
Screening CCOc1cccc(-c2nnc3sc(-c4cc(OC)c(OC)cc4OC)nn23)c1 returned NS1 inh inconclusive, Pf growth 96h 35% and Pf growth 48h 1%.
`CC(=O)N1c2ccccc2N(Cc2ccc(C)cc2C)C(=O)C1(C)C` gave NS1 inh -49%, Pf growth 96h 1.7µM*, Vaccinia mCherry -24%, VACV Venus inh -17% and HCV inhibitor inconclusive.
`Nn1c(SCc2ccccn2)nncc1=O` gave NS1 inh 5%, Pf growth 96h 12µM*, Pf growth 48h 18%, Vaccinia mCherry -4%, VACV Venus inh -13% and HCV inhibitor 33%.
CCOc1ccc(OCCSc2nc3ccccc3c(=O)[nH]2)cc1 was read as NS1 inh -1%, Pf growth 96h 47% and HCV inhibitor 13%.
For O=C(NCc1ccco1)c1cc2sccc2n1Cc1ccccc1 the results were NS1 inh -72%, Pf growth 96h 2.1µM*, Pf growth 48h 12µM*, Vaccinia mCherry -19%, VACV Venus inh -12% and HCV inhibitor inconclusive.
For Cc1sc(NC(=O)c2cc(-c3ccc(Cl)cc3)nc3ccccc23)c(C(N)=O)c1C the results were NS1 inh 0%, Pf growth 96h 36%, Pf growth 48h inconclusive, VACV Venus inh -20% and HCV inhibitor inconclusive.
CCOc1ccc(-c2c(=O)n(OCc3ccc([N+](=O)[O-])cc3)c3ccccc3[n+]2[O-])c(OCC)c1 was read as Vaccinia mCherry inactive, VACV Venus inh -1% and HCV inhibitor -1%.
